Assay [1] is described as follows: Cellular Toxicity (caspase-3) N2a (AID 665).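 Also: compound exposure lasted 16 h at 37 °C before readout.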 Summed up:
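Mouse N2a neuroblastoma cells, 1500 per well, treated 16 h at 37 °C in complete medium; caspase-3/7 activity by Caspase-Glo luminescence after 1 h. Normalized to DMSO and 10 uM staurosporine; AC50 from Hill fits.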

A short description of assay [2]: Cellular Toxicity (caspase-3) NIH 3T3 (AID 666).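 Also: 0% = DMSO basal and 100% = 100 µM tamoxifen stimulation.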 Summed up:
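Mouse NIH 3T3 fibroblasts (1000/well) treated 16 h at 37 C; caspase-3/7 activity measured by Caspase-Glo 3/7 luminescence after 20 min. Normalized to DMSO and 100 uM tamoxifen; AC50 from Hill fits.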

Assay [3] can be described thus: Cellular Toxicity (caspase-3) Renal Proximal Tubule (AID 667).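 Also: cells exposed to compound for 16 hours at 37 °C before detection; 0% = DMSO basal and 100% = 10 µM staurosporine.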 To be noted: Potency: caspase-3 activation. The method, boiled down: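 Caspase-Glo 3/7 read-out, rat primary kidney proximal tubule cells. Compound exposure 16 h, 37 °C; detection after 1 h at RT. Activity scaled to DMSO and 10 uM staurosporine.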
The nature of assay [4]: MultiTox-Fluor Cytotoxicity Assay - LYMP1-001 - Dead Cells (AID 946).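 Also: 0% = DMSO and 100% = tetraoctylammonium bromide.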 Summed up:
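AC50 from Hill fit of concentration-response; data normalized to DMSO (basal) and 15 uM tetraoctylammonium bromide (100%). LYMP1-001 lymphoblastoid cells, 2500/well, 16 hr compound at 37 C; dead-cell protease fluorescence, Ex/Em 485/520.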

The nature of assay [5]: Cell Viability - LYMP1-002 - Assay at 16 hr (AID 948). Also: potency is read from the fitted curve at half-maximal effect. The method, boiled down:
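In this qHTS, lymphoblastoid LYMP1-002 cells (human) receive compounds for 16 hr at 37 C. Viability is taken from CellTiter-Glo ATP luminescence, and AC50 derives from standard Hill fits.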

Assay [6] in a line: MultiTox-Fluor Cytotoxicity Assay - LYMP1-003 - Dead Cells (AID 961).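 Also: 0% = DMSO and 100% = tetraoctylammonium bromide; nearly all actives have a fitted effect of over 70% in size.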 The method, boiled down:
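Human lymphoblastoid LYMP1-003 cells (2500/well) were treated with compounds for 16 hr at 37 C in complete medium. Dead-cell protease release was read by bis-AAF-R110 fluorescence (Ex/Em 485/520). AC50 came from Hill fits, normalized to DMSO and 15 uM tetraoctylammonium bromide.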

A short description of assay [7]: Cell Viability - LYMP1-003 - Assay at 24 hr (AID 963). Also: potency is read from the fitted curve at half-maximal effect. The method, boiled down: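 Human lymphoblastoid LYMP1-003 cells, 2500/well, treated 24 h at 37 C in complete medium. Viability read as intracellular ATP by CellTiter-Glo luminescence after 30 min at room temperature; AC50 from Hill-equation fits of qHTS concentration-response.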
Assay [8] is described as follows: Cell Viability - LYMP2-003 (AID 965).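 Also: cells exposed to compounds for 24 h before reading; nearly all actives have a fitted effect of over 50% in size.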 Also: potency is read from the fitted curve at half-maximal effect. The method, boiled down:
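qHTS, human lymphoblastoid line, 2500 cells/well, complete medium. 24 h drug, 37 C. ATP-based luminescent readout; Hill-fit AC50.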

The nature of assay [9]: Cell Viability - LYMP2-004 (AID 966). Also: nearly all actives have a fitted effect of over 65% in size. Also: potency is read from the fitted curve at half-maximal effect. Summed up: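 Lymphoblastoid LYMP2-004 cells, 2500 per well, were preincubated for 5 hr and then treated with compound for 24 h at 37 C in complete medium. Viability was read as cellular ATP by CellTiter-Glo luminescence, and AC50 values were taken from Hill fits to concentration-response data.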
Assay [10] is described as follows: Cell Viability - LYMP2-005 (AID 967). Also: potency is read from the fitted curve at half-maximal effect. The method, boiled down:
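Luciferase-based ATP quantitation served as the viability measure in human lymphoblastoid LYMP2-005 cells exposed to test compounds for 24 h at 37 C in complete culture medium. Potency (AC50) was obtained by fitting concentration-response curves with the Hill equation.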

The nature of assay [11]: Cell Viability - LYMP2-009 (AID 968). Also: nearly all actives have a fitted effect of over 55% in size. Also: potency is read from the fitted curve at half-maximal effect.
A short description of assay [12]: Cell Viability - LYMP2-011 (AID 969). Also: nearly all actives have a fitted effect of over 60% in size. Also: potency is read from the fitted curve at half-maximal effect. Summed up: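 2500 cells/well in complete medium, compound-treated 24 h at 37 C. Viability read as intracellular ATP by CellTiter-Glo luminescence after 30 min at room temperature. AC50 from Hill fits of qHTS concentration-response data.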
A short description of assay [13]: Cell Viability - LYMP2-013 (AID 970). Also: nearly all actives have a fitted effect of over 55% in size. Also: potency is read from the fitted curve at half-maximal effect. Summed up:
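Human lymphoblastoid LYMP2-013 cells, 2500/well, treated 24 h at 37 C in complete medium; viability as intracellular ATP by CellTiter-Glo luminescence after 30 min. AC50 from Hill fits of qHTS concentration-response.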

Assay [14] is described as follows: Cell Viability - LYMP2-015 (AID 971). Also: nearly all actives have a fitted effect of over 55% in size. Also: potency is read from the fitted curve at half-maximal effect. The method, boiled down:
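LYMP2-015 human lymphoblastoid cells (2500/well) in complete medium, compound-treated 24 h at 37 C; viability read as cellular ATP by CellTiter-Glo luminescence after 30 min at room temperature. AC50 from Hill-equation fits of qHTS concentration-response data.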

Assay [15] is described as follows: Cell Viability - LYMP2-017 (AID 972). Also: nearly all actives have a fitted effect of over 55% in size. Also: potency is read from the fitted curve at half-maximal effect. Summed up:
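LYMP2-017 human lymphoblastoid cells (2500/well) settled 5 hr at 37 C, then exposed to compound 24 hr at 37 C in complete medium. Viability taken as intracellular ATP by CellTiter-Glo luminescence after 30 min at RT; AC50 from Hill fits.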

Assay [16] in a line: Cell Viability - LYMP2-019 (AID 973). Also: nearly all actives have a fitted effect of over 55% in size. Also: potency is read from the fitted curve at half-maximal effect. The method, boiled down: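 Human lymphoblastoid LYMP2-019 cells (2500/well) preincubated 5 h at 37 C, then treated 24 h at 37 C in complete medium. Viability by CellTiter-Glo ATP luminescence after 30 min at room temperature; AC50 from Hill fits.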
Assay [17] is described as follows: qHTS assay for small molecule agonists of the antioxidant response element (ARE) signaling pathway measured by Nrf2-dependant transcriptional activity (AID 720636; active = well fitted curve in the direction sought with a large enough effect in the repeat runs; an effect the other way counts as inactive or inconclusive;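 also: HepG2 cells with an ARE-driven luciferase reporter; % of control where 0% means no effect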). The method, boiled down:
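In HepG2 cells engineered with an Nrf2-responsive luciferase gene, ARE induction was quantified as luminescence after 16 hr compound treatment at 37 C.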

Assay [18] in a line: qHTS assay for small molecule antagonists of the retinoid-related orphan receptor gamma (ROR-gamma) signaling pathway - cell viability counter screen (AID 720652; active = well fitted curve in the direction sought with a large enough effect in the repeat runs; an effect the other way counts as inactive or inconclusive;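 also: compound exposure lasted 16 hr before ATP read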; also: potency is read from the fitted curve at half-maximal effect). The method, boiled down: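 CHO cells carrying TET-inducible ROR and RORE-luciferase reporter, plated 5 hr, then dosed with compound plus doxycycline. After 16 hr at 37 C, viability read as intracellular ATP by CellTiter-Glo luminescence.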

Assay [19] in a line: qHTS assay for cell viability of HEK293 cells (AID 743288). Also: nearly all actives have a fitted effect of over 50% in size. Also: potency is read from the fitted curve at half-maximal effect. As to max response: % is scaled to controls: 0 for no effect and ±100 for the full control effect. To be noted: ATP luminescence (CellTiter-Glo), 18 h; max response: hits give low values. The method, boiled down: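 Luminescent ATP quantitation served as the viability read-out. Cells (parental HEK293, 2,000/well) received compounds after at least 5 h at 37 C and were exposed for 18 h before a 30 min room-temperature reagent step.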

A short description of assay [20]: qHTS assay for small molecule activators of the human pregnane X receptor (PXR) signaling pathway (AID 720659; call rule not given here; also: 0% is about no effect).

Where “and” joins values, the source holds several entries; their conditions need not be identical. Equal values may be shown once. Values without a mark were called inactive. Records with an inconclusive call do not appear. Calls of active or inactive are those of the source. Unless noted, calls follow the shape of the dose curve; as a rule, active = well fitted curve in the direction sought with a large enough effect; inconclusive = small, poorly fitted or top-dose-only effect, or another doubt; inactive = no such curve, though single readings can be large; an effect the other way counts as inactive or inconclusive.

The text below walks through data of PubChem BioAssay (NCATS).

Consider `CC(CCC(=O)O)(c1ccc(O)cc1)c1ccc(O)cc1`, for which the compound was classed as inactive in [1], in assay [2] and in [20]. Besides, the Potency entry in assay [3], in assay [4], in [5], in assay [6], in assay [7] and in assay [8] was “inactive” each time. In addition, the Potency result in assay [9], in assay [10], in assay [11], in [12], in assay [13] and in assay [14] was “inactive” in each case. The Potency entry in assay [15], in [16], in assay [17] and in assay [18] was “inactive” throughout. In addition, the max response in [19] was -3.82% and -8.09%.
In the case of `N=C1C=CC(=C(c2ccc(N)cc2)c2ccc(N)cc2)C=C1`, the compound was classed as inactive in assay [1], in assay [2] and in assay [20]. The Potency result in [3], in assay [4], in assay [6] and in assay [17] was “inactive” throughout. For the same compound, the Potency was 25.1 µM (active) in assay [5]; 15.8 µM (active) in [7]; 15.8 µM (active) in [8]; 12.6 µM (active) in [9]; 12.6 µM (active) in assay [10]; 7.94 µM (active) in [11]. Also, the Potency in assay [12] was 7.94 µM (active); in assay [13], 12.6 µM (active); in assay [14], 10 µM (active); in [15], 12.6 µM (active); in [16], 7.94 µM (active); in assay [18], 18.8 µM (active). Also, the Potency in assay [19] was 31.6 µM (active).
